High-throughput results (PubChem BioAssay)
This is a sample that favours compounds with a hit; in the whole collection about 2% have one here.
CCHF vOTU inh-1: CCHFV vOTU protease inhibition; Pep-AMC fluorescence; inhibition, % at 11.5 µM; 370,000 tested, 0.55% active; AID 651958; also: 0% = vehicle wells with enzyme and 100% = no enzyme wells
BJeLR lethal: kills HRASV12-expressing BJeLR cells; inhibition, % (concentration not given with the values); 300,000 tested, 0.17% active; AID 1554; BJeLR (HRASV12) viability, CellTiter-Glo ATP luminescence, 48 h; in the data active = inhibition above about 50%
PrP UTR inh: inhibition of PrP 5' UTR reporter expression; cell-based PrP 5' UTR mRNA reporter, plate reader; inhibition, % (concentration not given with the values); 340,000 tested, 0.35% active; AID 488862; in the data active = inhibition above about 52%; also: 0 = median of the neutral control wells
PfHsp40 yeast: restores yeast growth despite PfHsp40 toxicity | S. cerevisiae expressing PfHsp40, growth rescue, ATP luminescence | 340,000 tested, 0.68% active | AID 504582 | growth rescue, % at 12.5 µM; in the data active = growth rescue above about 28%, passing the limit was not always enough;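 also: yeast W303a lacking pdr1 and pdr3 grown in galactose medium; growth measured after three days at 30 °C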
Y pestis TopoI: Y. pestis Topo-I inhibition via cleavage products | activity, % at 10 µM | AID 504884 | Y. pestis Topo-I cleavage product accumulation, plate reader | 360,000 tested, 0.064% active; in the data active = activity above about 50%, passing the limit was not always enough
PrPC surface inh: inhibitors of human cell surface prion protein PrPC | P04156 | TR-FRET read-out | inhibition, % at 13.8 µM | 370,000 tested, 0.43% active; in the data active = inhibition above about 24%; also: 0% = median of the test wells and 100% = reference compound wells
CCHF vOTU inh-2: CCHFV vOTU protease inhibition, confirmation. Recombinant CCHFV vOTU, Pep-AMC fluorescence. 1,900 tested, 17% active. shares compounds with CCHF vOTU inh-1. inhibition, % at 11.5 µM
Active calls of the source: *; . = no result shown. Rule as the data show it, unless noted: active = inhibition above about 30%; inactive = the rest.

SMILES	CCHF vOTU inh-1	BJeLR lethal	PrP UTR inh	PfHsp40 yeast	Y pestis TopoI	PrPC surface inh	CCHF vOTU inh-2
COc1cccc(OC)c1C(=O)Nc1sc2c(c1C(N)=O)CCN(Cc1ccccc1)C2	-2	1	-11	2	9	-7	.
O=C1C=C(NCc2ccccc2)c2ccccc2C1=O	64*	1	-36	2	-8	-6	89*
CC(C)c1ccc(C(c2c(O)c3ccccc3oc2=O)c2c(O)c3ccccc3oc2=O)cc1	37*	.	.	.	-12	8	-7
O=C(Nc1c(-c2ccc3c(c2)OCO3)[nH][nH]c1=O)c1ccccc1	42*	.	.	.	.	0	-6
Cn1c(=O)oc2cc(S(=O)(=O)N3CCN(C(=O)C4CCCO4)CC3)ccc21 (stereo not given)	-3	.	.	.	.	-1	.
CCCCC[C@@H](C)N1C[C@@H](COCc2ccccc2)Oc2cc(N3CC[C@@H](O)C3)ccc2S1(=O)=O	31*	.	.	.	.	7	-4
C[C@H]1[C@@H](NC(=O)c2cccc(N(C)C)c2)CC[C@@]23CCCN2C(=O)CCC[C@@H]13	.	.	.	.	.	2	.
COc1ccc(OC)c(NC(=O)Nc2ccc(O)c3ccccc23)c1	73*	2	-19	-1	-2	-14	-15
COc1cccc(CNC(=O)[C@H]2CCCN2C(=O)[C@H]2CCCN2C(=O)c2c(F)cccc2F)c1	-3	.	.	.	.	0	.
CSc1ccc(-c2csc(N3CCC(C(N)=O)CC3)n2)cc1	.	.	.	.	.	-6	.
CC1CCN(S(=O)(=O)c2ccc3c(c2)C(=NO)c2cc(S(=O)(=O)N4CCC(C)CC4)ccc2-3)CC1	6	.	15	0	1	-3	.
COc1ccc2nc(C)cc(SCC(NC(C)=O)C(=O)OC(C)C)c2c1 (stereo not given)	-15	-2	-4	0	-1	12	.
COC(=O)[C@]12C[C@H](CC(=O)NCc3cccs3)C(=O)N(CCC3=CCCCC3)C1=C[C@H](COCc1ccccc1)O[C@@H]2C	8	.	.	.	.	-7	.
O=c1c2ccccc2c(C=NC2CCN(Cc3ccccc3)CC2)c(O)n1Cc1ccc2c(c1)OCO2	31*	2	.	.	.	-2	-16
CCCCC[C@@H](C)N1C[C@@H](COCc2ccccc2)Oc2cc(N3CCC[C@@H]3CO)ccc2S1(=O)=O	35*	.	.	.	.	3	8
Cc1ccc(S(=O)(=O)NC(=O)Cn2nnc(-c3ccccc3)c2COc2ccc3ccccc3c2)cc1	34*	.	.	.	21	-6	2
Nc1ccc2c(c1)Cc1cc(N)c(Cl)cc1-2	31*	.	-38	0	-22	7	-9
CCCCCC(=O)N1C[C@@H](O)[C@H](n2cc(COC(=O)c3ccccc3)nn2)C[C@@H]1c1ccc(C)cc1	13	.	.	.	15	3	.
CCOC(=O)N1CCC(Nc2c(N3CCN(c4cc(Cl)ccc4C)CC3)c(=O)c2=O)CC1	3	4	-31	1	23	-16	.
CC(C)n1cnc2c(Nc3cccc(Cl)c3)nc(NCCCO)nc21	8	-15	10	12	3	0	.
Cc1nc(NC2CCCC2)c2nnn(Cc3ccccc3)c2n1	7	.	.	.	.	10	.
COc1ccccc1/C=C1\SC(=S)N(CC(=O)NC2CCS(=O)(=O)C2)C1=O (stereo not given)	31*	3	-26	0	21	0	0
CC1CCc2c(N3CCC(O)CC3)c(F)cc3c(=O)c(C(=O)O)cn1c23 (stereo not given)	-1	.	-15	1	4	1	.
CCCn1nc(NS(=O)(=O)c2cccc3nonc23)c2cc3cccc(C)c3nc21	42*	3	-2	3	16	-6	15
CC1(C(=O)NCc2cccc3ccccc23)CCN1Cc1ccc(OC(F)(F)F)cc1 (stereo not given)	34*	.	.	.	17	3	17
SMILES	CCHF vOTU inh-1	BJeLR lethal	PrP UTR inh	PfHsp40 yeast	Y pestis TopoI	PrPC surface inh	CCHF vOTU inh-2
CC(C)CCC[C@](C)(O)c1ccc(C(=O)O)cc1O	10	.	.	.	.	2	.
CC(C)OC(=O)CSc1nc2cccnc2n1-c1ccc(F)cc1	31*	2	-13	-1	-7	1	-9
CC1=NN(c2ccc(C(=O)O)cc2)C(=O)/C1=C\c1ccc(OC(=O)c2cccs2)cc1	55*	.	-40	2	6	-12	7
CC(C)CC(COCc1cccc(C(F)(F)F)c1)N1CCN(C(=O)c2cccc(C(F)(F)F)c2)CCC1=O (stereo not given)	30*	0	-14	23	31	2	26
CCC(C)N(Cc1ccc(OC)cc1OC)S(=O)(=O)c1cc(Br)ccc1Br (stereo not given)	-1	.	.	.	.	6	.
Cn1c2ccccc2c2cc(/C=N/NC(=O)c3cc(O)ccc3O)ccc21	51*	-16	5	4	6	-12	64*
CCCCNC(=O)Cn1nc(Cc2ccncc2)c2ccccc2c1=O	-11	3	-24	0	1	3	.
CC(=O)N(Cc1ccc(F)cc1)C1=C(NCCc2ccccc2)C(=O)c2ccccc2C1=O	87*	35	-21	-1	18	12	63*
COC(=O)C1=C(C)N(C)C(=NCC2CC2)NC1c1ccccc1 (stereo not given)	32*	.	.	.	.	-5	-15
Cc1cccc(Cn2c(N3CCN(C)CC3)nc3c2c(=O)[nH]c(=O)n3C)c1	4	-1	-22	1	-1	1	.
COC(=O)C1CN(Cc2cn(CCC3OCCO3)nn2)CCS(=O)(=O)N1Cc1ccc(F)cc1 (stereo not given)	4	.	.	.	.	-1	.
CCOC(=O)C1=C(CC)Nc2ccccc2N/C1=N\S(=O)(=O)c1ccc(C(=O)OCC)cc1	30*	5	-18	0	16	13	6
CC(C)CN1C(=O)[C@@]2(CC(=O)N(C)C2c2ccccc2)c2cc(-n3cc(C(C)(C)O)nn3)ccc21 (stereo not given in full)	-6	.	.	.	.	8	.
Cc1oc2cc([N+](=O)[O-])c(O)c([N+](=O)[O-])c2c1C(=O)c1ccc(Cl)cc1	13	0	-23	-1	-1	-21	.
O=C(O)c1cccc(NC(=S)N/N=C/c2ccccc2OCc2ccc(Br)cc2)c1	30*	-6	-22	0	7	6	12
Cc1cc2cc(NC(=O)c3ccco3)ccc2[nH]1	33*	4	-83	0	-2	-5	-11
Fc1ccc(Cc2nnc(-c3cccs3)o2)cc1	2	3	-42	1	8	-9	.
